According to the supplement of paper PMC6555819:

Columns and labels:
Assay in all cases: PBM binding z-score (relative to random genomic background probes); higher = stronger binding; sequences stand for … in GC…GCGATTGACAGCGTAGAATGAAGG
[1] = system: FXR:RXRa (NR concentration 270 nM, RXRa partner concentration 90 nM)
Outline: (§1)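 Ligand-free nuclear receptor dimers were applied to custom Agilent 4×180K protein-binding microarrays whose double-stranded probes carried direct-repeat seeds, single-nucleotide variants, half-site ablations and random human genomic background sequences in 34-nt variable regions. Incubation lasted 1 h. Binding z-scores were computed against the random background probes from regression-normalized fluorescence.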

[2] = system: LXRa:RXRa (NR concentration 270 nM, RXRa partner concentration 90 nM)
Outline: as §1

[3] = system: LXRa homodimer (NR concentration 270 nM)
Outline: as §1

[4] = system: LXRb:RXRa (NR concentration 270 nM, RXRa partner concentration 90 nM)
Outline: as §1

[5] = system: LXRb homodimer (NR concentration 270 nM)
Outline: as §1

[6] = system: PPARa:RXRa (NR concentration 270 nM, RXRa partner concentration 90 nM)
Outline: as §1

[7] = system: PPARg:RXRa (NR concentration 180 nM, RXRa partner concentration 90 nM)
Outline: as §1

[8] = system: PPARg:RXRa 270nM:90nM, anti-RXR (NR concentration 270 nM, RXRa partner concentration 90 nM)
Outline: as §1

[9] = system: PPARg:RXRa 30nM:10nM, anti-RXR (NR concentration 30 nM, RXRa partner concentration 10 nM)
Outline: as §1

[10] = system: PPARg:RXRa 90nM:30nM, anti-RXR (NR concentration 90 nM, RXRa partner concentration 30 nM)
Outline: as §1

Sequence	PBM binding z-score [1]	PBM binding z-score [2]	PBM binding z-score [3]	PBM binding z-score [4]	PBM binding z-score [5]	PBM binding z-score [6]	PBM binding z-score [7]	PBM binding z-score [8]	PBM binding z-score [9]	PBM binding z-score [10]
CGCCCAAGGTCAATGCTAGGTCAGTGAAAGCATT	6.51	5.61	2.46	4.24	0.667	4.93	4.07	4.33	1.03	3.08
AGAACGAGGGCACGCTGAGTTTATAGCAGAGTAG	0.87	1.08	-0.437	0.283	-1.07	2.21	2.19	1.98	0.505	1.43
AGAATGAGGTTATAAGTAGATCAGGGAAGAAAGT	1.94	1.59	0.0372	1.73	0.269	2.96	2.67	2.94	1.34	2.45
TCTTGTAGCTCAAGCAGGTTAAGAAAGCCTGAGT	-0.423	-0.287	-0.662	0.0107	-0.909	0.461	-0.708	0.77	2.04	1.39
TCTTGTAGATCAAGAGAGGTTAAGAAAGTGCGCT	0.516	3.28	0.0219	1.46	-0.672	1.44	-0.217	1.2	2.19	1.72
CCTTACGGGTCACTGACAGGCTATAGCATTTGGA	4.95	3.52	-0.0559	3.1	-0.0175	4.91	3.88	4.36	1.54	2.83
CGTCAAAGTTCAAGGTATCGTAACAGAAAGCAGC	5.48	5.39	2.28	3.16	1.03	4.38	3.83	4.59	1.75	3.38
CGAACTAGGTCATTAACAGGACAGTGAATAGTAA	3.27	2.59	0.8	1.88	-0.0794	4.12	7.01	5.93	3.43	5.45
CGAACTAGGTCAGAACAGGACAGTGATGGATGAT	1.29	0.678	0.233	0.327	-0.482	2.91	5.11	4.36	2	3.37
CCGACTGGGGCATAAGTTTACCATAAGCCAGCCC	-0.352	-0.207	-0.448	-0.337	-0.91	0.222	1.66	2.44	0.241	1.74
CGTCCAAGGTCCGAGAGGTCAGTGAATGCCGAGT	2.4	1.89	1.06	1.86	-0.631	2.26	-0.135	0.688	-0.759	-0.083
CCTTACGGGTCACTGACAGGTTATAGCCTTTGGA	5.57	4.01	0.368	3.43	-0.148	4.99	4.28	4.31	1.31	2.99
GCTTTCGGGTCAAAGGTTATAGCATGAATAGAAT	7.21	5.74	0.496	5.58	0.746	6.76	11.3	9.26	8.67	10
CCACACAGGTGAGAAGGTAACTCAGCCTCGATTA	0.187	0.0665	0.368	0.214	-0.197	0.855	0.76	0.577	-0.223	0.451
ATACCAAGGTGATCGTGAGGTCGTTCATACTAAC	2.05	1.58	1.23	1.4	0.148	1.53	0.472	0.354	-0.0192	-0.0407
CCGACTGGGACAAAGGTTACCATACTCAGTACGA	0.993	1.51	0.114	1.8	-0.631	4.69	9.69	8.78	8.13	10.5
CGTTCAAGGTCAAGGTCAGTGAAAGAGACTCGAA	8.13	5.69	1.57	5.06	1.66	6.33	6.87	6.8	3.49	5.56
ATCGAAAGGTCGCGGTGAGTATAGAGAAAGGGAA	6	4.14	0.362	3.7	0.371	5.23	4.84	4.74	1.65	3.31
ATCTCTAGGTAAAGTCCAGTGAAAGATCGATAGA	0.403	0.465	0.0712	-0.241	1.11	0.175	0.232	0.48	0.421	0.165
CCTAGCAGGCCTATCTGGGTCACTCAAGGCTTGA	0.317	0.546	-0.58	0.838	-1.2	3.07	1.7	2.01	-0.0826	1.15
AGAATGAGGTTACCAAAGATTAGGGAAACGCTTG	1.75	4.54	-0.368	1.72	-0.268	3.31	2.43	2.72	1.12	1.93
TCGAGTGGGTTAGTCGGGGCATTCAGCCAACATA	0.26	0.197	0.0739	0.985	-0.295	0.659	-0.439	0.869	0.979	0.719

Sequence	PBM binding z-score [1]	PBM binding z-score [2]	PBM binding z-score [3]	PBM binding z-score [4]	PBM binding z-score [5]	PBM binding z-score [6]	PBM binding z-score [7]	PBM binding z-score [8]	PBM binding z-score [9]	PBM binding z-score [10]
CCTAGCAGGCCAGGGTCACTCACGCATTTCGCTT	2.04	1.57	-0.247	1.73	-0.927	2.94	0.599	1.29	-0.606	0.36
CCGACTGGGGCATAAGGCTACCATAAGCCAGCCC	-0.264	-0.169	-0.35	-0.67	-1.17	0.356	1.55	2.13	0.339	1.84
TCGAGTAGGTTAGCCGGGGCATTCAGCCAACATA	0.0762	-0.0841	-0.659	0.0461	-1.01	0.893	-0.0642	0.609	0.847	0.701
CAAACTAGGTCAAGAGGTCAAAGTCCGCTTCCCG	7.09	6.37	6.55	5.7	1.96	6.67	9.95	8.33	6.28	8.63
TCGAGTAGGTTAGGGGCATGCAGAATGGCGTCGA	0.354	0.125	-0.474	0.49	-0.161	1.29	0.641	1.68	0.979	1.27
GCAGACAGGTGAAACGCAGGAAACTCAGGGTGGC	-0.517	-0.226	-0.695	-0.346	-1.08	0.952	0.592	-0.351	-0.59	-0.582
AGAATGAGGTTACGAAAGATCAGGGAAACGCTTG	2.59	4.99	-0.188	2.46	-0.578	3.68	2.95	2.84	1.04	2.02
TCTTATAGGTAAAAGGTGAAAGTCGGTGTGGTAA	2.14	2.25	0.401	2.19	0.39	5.39	8.99	8.57	8.65	9.86
CGTGCTAGGTCAATGGTCAGCTAAAGCAGCTCGC	3.1	2.22	0.0909	1.37	-0.184	3.03	5.04	5.55	2.98	5.12
CCGACTGGGGCAAAGGGTACCATACTCAGTACGA	-0.124	-0.144	-0.41	0.194	-1.06	3.81	8.34	7.63	6.97	8.88
GTACCAAGGTGAAGAGGTCGTTGATGAGTAGGCG	1.67	1.32	0.0368	1.13	-0.425	3	1.95	2.49	0.544	1.72
GATACAGGGTCAAGGCCAGAGTTCGCGTATTGAT	6.64	4.34	0.289	3.72	-0.198	5.66	5.99	5.93	2.4	4.93
TCTAGTTCGTCAAAGGTCACACACTCGAAATGCG	6.15	6.02	4.48	5.55	1.9	5.99	5.62	6.47	5.73	6.28
ATCACTAGGTAACCAAGTTCAGTGAATGCCGAAC	0.163	0.618	0.625	0.415	-0.134	1.42	1.82	1.3	0.47	0.739
CCTTACGGGTCACTACAGGTTATAGCATCGGAGT	4.92	8	2.22	6.14	0.211	4.69	3.41	3.84	1.46	2.62
GCTAGTTGGTCAGTAAAGGGTCACACACCGGTCG	2.1	2.52	1.36	2.63	0.0328	3.36	1.72	2.79	0.505	1.89
CGAACTAGGTCATCCAGGACAGTCAATACATTGA	4.68	3.11	0.817	2.43	0.306	5.03	7.74	6.5	3.94	6.22
AGTCAAAGTTCCCTAGGTAACGTAAGATTCAGCT	-0.33	-0.385	-0.0977	-0.4	-0.222	-0.259	0.281	0.455	0.0394	-0.0115
TATTGTAGATCAGCAGGTTAAGAAAGCTGGCCAA	-0.221	-0.214	-0.56	-0.0553	-0.105	0.342	-0.269	0.483	-0.249	0.429
ACTAGCAGGCCAAGTTTGGGTCACTGAAACAAAG	0.428	0.0569	-0.409	0.671	-0.515	1.52	0.0239	0.587	-0.227	-0.112
ACTAGCAGGCCAAGGGTCACTAAAGATTAGTCCG	2.25	3.51	-0.00755	2.66	-0.174	4.34	8.06	7.21	6.64	7.61
TCTCGGAGTACACGAAAGGTCAGAGCTCGACATC	2.31	3.69	2.03	3.2	-0.426	3.55	1.78	3.53	2.52	3.11
